Assay results taken from PubChem BioAssay (Tox21).
A number with no mark means an inactive call. Records with an inconclusive call do not appear. Where a call stands in place of a potency, no number is given. Calls of active or inactive are those of the source. Unless noted, the call rests on the fitted dose curve.

How the values were obtained:
[1] = Nuclear factor erythroid 2-related factor 2/antioxidant responsive element (Nrf2/ARE) small molecule agonists: qHTS cell viability counter screen in human keratinocytes (AID 1919968; active means well fitted curve in the direction sought with a large enough effect in the repeat runs; an effect the other way counts as inactive or inconclusive; further: nearly all actives have a fitted effect of over 55% in size; further: potency means the concentration at half of the fitted maximal effect)
Method in brief: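 Stably transfected HaCaT (KeratinoSens), 1,500/well. Test agents in DMSO were applied for 23 h, 37 C/5% CO2. CellTiter-Fluor was incubated 1 h before the fluorescence read.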

[2] = Nuclear factor erythroid 2-related factor 2/antioxidant responsive element (Nrf2/ARE) small molecule agonists: luciferase reporter gene qHTS assay in human keratinocytes (AID 1919969); further: nearly all actives have a fitted effect of over 35% in size
[3] = target: Gonadotropin-releasing hormone receptor (Homo sapiens) (UniProt P30968); test: Human gonadotropin-releasing hormone receptor (GnRHR) small molecule agonists, calcium flux assay in GnRHR-HEK293 cells (AID 1920063); further: nearly all actives have a fitted effect of over 35% in size
Method in brief: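 Stable human GnRHR HEK293 line. 18 h plating, then calcium dye for 1 h at 37 C. Agonist-mode compound addition from DMSO stocks; fluorescence monitored 3 min.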

[4] = target: KiSS-1 receptor (Homo sapiens) (UniProt Q969F8); test: Human kisspeptin (KISS1R) small molecule agonists, calcium flux assay in KISS1R-HEK293 cells (AID 1920064; active means well fitted curve in the direction sought with a large enough effect in the repeat runs; an effect the other way counts as inactive or inconclusive)
Method in brief: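 After overnight (18 h) culture at 37 C/5% CO2, human KISS1R-HEK293 cells received calcium dye for 1 h, then test compound; emission at 540 nm (excitation 480 nm) was tracked for 3 min.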

[5] = G protein-coupled receptor (GPCR) small molecule agonists, calcium flux assay: HEK293 wild type cell line counter screen (AID 1920065)
Method in brief: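 Following 18 h incubation at 37 C/5% CO2, plates got calcium dye for 1 h; compounds, ATP or DMSO were then pinned in and fluorescence followed kinetically (480/540 nm).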

[6] = p53 small molecule agonists, cell-based qHTS assay with human liver microsomes (AID 1963577);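 further: p53 response element beta-lactamase reporter cells with liver microsomes plus NADPH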
Method in brief: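 p53RE-bla cells; 5 h settle, 37 C/5% CO2; cpd + HLM 0.5 mg/mL + NADPH 0.5 mg/mL (final); 16 h 37 C; LiveBLAzer 2 h RT dark; fluorescence readout.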

[7] = p53 small molecule agonists, cell-based qHTS assay with rat liver microsomes (AID 1963578)
Method in brief: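 Rat liver microsome activation: microsomes 0.5 mg/mL, NADPH 0.5 mg/mL final; p53RE-bla cells, 16 h 37 C; LiveBLAzer readout, 2 h RT dark.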

[8] = p53 small molecule agonists, cell-based qHTS assay with human liver microsomes: qHTS cell viability counter screen (AID 1963579); further: nearly all actives have a fitted effect of over 45% in size
Method in brief: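 Luminescent CellTiter-Glo read-out, 30 min at room temperature, gauged cytotoxicity in p53RE-bla cells exposed 16 h at 37 C to DMSO-dissolved compounds with metabolic activation by human liver microsomes and NADPH, each 0.5 mg/mL final.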

[9] = p53 small molecule agonists, cell-based qHTS assay with rat liver microsomes: qHTS cell viability counter screen (AID 1963580); further: nearly all actives have a fitted effect of over 45% in size
Method in brief: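 After the beta-lactamase ratio was read, CellTiter-Glo was added to the same wells and luminescence measured at 30 min; cells had been treated 16 h at 37 C with compounds, rat liver microsomes and NADPH (0.5 mg/mL final each).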

[10] = p53 small molecule agonists, cell-based qHTS assay: qHTS cell viability counter screen (AID 1963581); further: nearly all actives have a fitted effect of over 45% in size
Method in brief: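 qHTS counter screen: 16 h compound exposure at 37 C of p53RE-bla HCT-116 cells (4,000 per well, seeded 5 h prior), cell viability by ATP luminescence.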

[11] = p53 small molecule agonists, cell-based qHTS assay (AID 1963582; active means well fitted activation curve with a large enough effect in the signal ratio in the repeat runs, not every such curve was filed as active; the % refers to the signal ratio)
Method in brief: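 Measured: fluorescence from cleaved LiveBLAzer substrate. System: p53RE-bla cells, 16 h compound treatment at 37 C, 2 h substrate step at room temperature.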

[12] = target: 5-hydroxytryptamine receptor 2A (Homo sapiens) (UniProt P28223); test: 5-hydroxytryptamine receptor 2A (HTR2A) small molecule antagonists, cell-based qHTS assay (AID 1963586); further: nearly all actives have a fitted effect of over 45% in size; further: potency means the concentration at half of the fitted maximal effect
Method in brief: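 CHO cells stably expressing human HTR2A were plated for 18 h at 37 C, then loaded with calcium dye for 1 h. Compounds were preincubated 5 min at room temperature before DOI (4 nM solution) was added. Kinetic fluorescence was read for 3 min.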

[13] = target: 5-hydroxytryptamine receptor 2A (Homo sapiens) (UniProt P28223); test: 5-hydroxytryptamine receptor 2A (HTR2A) small molecule agonists, cell-based qHTS assay (AID 1963587); further: nearly all actives have a fitted effect of over 30% in size
Method in brief: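 CHO cells stably expressing human HTR2A, plated 18 h, loaded with calcium dye 1 h at 37 C. Agonist mode: compounds added and intracellular calcium fluorescence recorded kinetically for 2 min at 1 sec intervals.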

[14] = target: Muscarinic acetylcholine receptor M1 (Homo sapiens) (UniProt P11229); test: Cholinergic receptor muscarinic 1 (CHRM1) small molecule antagonists, cell-based qHTS assay (AID 1963588); further: nearly all actives have a fitted effect of over 40% in size
Method in brief: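 Compounds were tested at 15 concentrations in three independent runs. Dye-loaded CHRM1-CHO cells were exposed 5 min at room temperature before stimulation by acetylcholine added at 50nM. Intracellular calcium was read kinetically on FDSS for 3 min.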

[15] = cAMP Responsive Elements (CRE) small molecule antagonists, cell-based qHTS assay (AID 1963591; active means well fitted inhibition curve with a large enough effect in the signal ratio in the repeat runs, not every such curve was filed as active; the % refers to the signal ratio)
Method in brief: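 Reporter line CRE-bla HEK 293T in dialyzed-FBS DMEM; cells preincubated 18 h, treated 3 h with compound plus NKH477 (0.25 uM final); LiveBLAzer FRET, 2 h RT.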

[16] = target: Beta-2 adrenergic receptor (Homo sapiens) (UniProt P07550); test: Adrenergic beta2 receptor (ADRB2) small molecule antagonists, cell-based qHTS assay (AID 1963592); further: nearly all actives have a fitted effect of over 50% in size; further: potency means the concentration at half of the fitted maximal effect
Method in brief: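 Assay format: CHO-ADRB2 cells, 18-20hr seeding at 37C/5% CO2, then compound plus 1nM isoproterenol agonist mix for 0.5hr RT. Homogeneous time-resolved fluorescence cAMP detection after 1hr, expressed as 665/615 nm ratio.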

[17] = target: D(2) dopamine receptor (Homo sapiens) (UniProt P14416); test: Dopamine D2 receptor (DRD2) small molecule agonists, cell-based qHTS assay (AID 1963594); further: nearly all actives have a fitted effect of over 35% in size
Method in brief: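 HEK293 cells stably expressing human DRD2, pre-treated with PDE inhibitor Ro20-1724 (0.1 mM final) and compound 10 min at room temperature, then stimulated with NKH477 (200nM […]) for 30 min. cAMP read by HTRF (665/620 nm).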

[18] = target: D(2) dopamine receptor (Homo sapiens) (UniProt P14416); test: Dopamine D2 receptor (DRD2) small molecule antagonists, cell-based qHTS assay (AID 1963595; active means well fitted inhibition curve with a large enough effect in the signal ratio in the repeat runs, with a control signal flat; the % refers to the signal ratio; further: potency means the concentration at half of the fitted maximal effect)
Method in brief: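 Antagonist mode in DRD2-HEK293 cells: after compound addition with 0.1 mM Ro20-1724, cells received quinpirole (12 nM) and NKH477 (200 nM) for 30 min at room temperature; HTRF cAMP read after 1 h detection.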

[19] = target: Muscarinic acetylcholine receptor M1 (Homo sapiens) (UniProt P11229); test: Cholinergic receptor muscarinic 1 (CHRM1) small molecule agonists, cell-based qHTS assay (AID 1963589); further: nearly all actives have a fitted effect of over 35% in size
Method in brief: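 Kinetic fluorescence (1 s intervals) of calcium-sensitive dye in human M1 CHO cells after compound addition; cells pre-incubated 18 h at 37 C/5% CO2 and dye-loaded 1 h.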

[20] = cAMP Responsive Elements (CRE) small molecule agonists, cell-based qHTS assay (AID 1963590)
Method in brief: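 Test agents in DMSO were incubated 3 h at 37 C/5% CO2 with CRE-bla HEK 293T cells seeded 18 h earlier; LiveBLAzer B/G FRET substrate was added and read after 2 h at room temperature.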

Chain of Beta-2 adrenergic receptor (Homo sapiens) (P07550 whole entry, looked up): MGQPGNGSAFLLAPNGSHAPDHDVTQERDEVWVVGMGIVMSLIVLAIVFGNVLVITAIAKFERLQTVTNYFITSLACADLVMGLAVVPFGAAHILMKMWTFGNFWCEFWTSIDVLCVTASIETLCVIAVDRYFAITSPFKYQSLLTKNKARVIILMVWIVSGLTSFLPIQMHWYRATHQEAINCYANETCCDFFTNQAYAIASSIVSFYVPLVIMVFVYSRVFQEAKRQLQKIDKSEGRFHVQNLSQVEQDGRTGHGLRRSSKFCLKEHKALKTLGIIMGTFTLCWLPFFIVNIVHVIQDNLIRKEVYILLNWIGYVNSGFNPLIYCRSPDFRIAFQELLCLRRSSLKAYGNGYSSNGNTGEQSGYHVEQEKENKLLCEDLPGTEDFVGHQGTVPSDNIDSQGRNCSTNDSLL
Chain of Gonadotropin-releasing hormone receptor (Homo sapiens) (P30968 whole entry, looked up): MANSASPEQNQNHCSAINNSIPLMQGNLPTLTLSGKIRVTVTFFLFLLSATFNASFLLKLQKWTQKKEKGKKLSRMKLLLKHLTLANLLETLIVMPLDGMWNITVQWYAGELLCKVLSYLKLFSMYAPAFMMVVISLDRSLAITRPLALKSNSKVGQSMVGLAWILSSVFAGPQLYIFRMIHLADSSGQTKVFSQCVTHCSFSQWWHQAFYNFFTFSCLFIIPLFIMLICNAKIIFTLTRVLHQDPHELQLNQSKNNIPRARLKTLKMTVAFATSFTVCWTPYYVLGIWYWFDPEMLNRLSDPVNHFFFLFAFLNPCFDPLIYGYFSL
Chain of KiSS-1 receptor (Homo sapiens) (Q969F8 whole entry, looked up): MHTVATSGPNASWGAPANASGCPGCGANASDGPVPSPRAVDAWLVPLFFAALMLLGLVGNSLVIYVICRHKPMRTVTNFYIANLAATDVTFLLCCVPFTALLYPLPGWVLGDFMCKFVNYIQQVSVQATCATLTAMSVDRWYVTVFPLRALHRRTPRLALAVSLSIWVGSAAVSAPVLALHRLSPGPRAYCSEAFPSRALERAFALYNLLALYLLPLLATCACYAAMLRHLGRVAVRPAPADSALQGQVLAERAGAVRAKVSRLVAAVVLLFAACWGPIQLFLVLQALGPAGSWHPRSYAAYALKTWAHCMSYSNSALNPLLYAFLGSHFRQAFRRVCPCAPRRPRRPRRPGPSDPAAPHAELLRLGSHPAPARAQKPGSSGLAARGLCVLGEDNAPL
Chain of Muscarinic acetylcholine receptor M1 (Homo sapiens) (P11229 whole entry, looked up): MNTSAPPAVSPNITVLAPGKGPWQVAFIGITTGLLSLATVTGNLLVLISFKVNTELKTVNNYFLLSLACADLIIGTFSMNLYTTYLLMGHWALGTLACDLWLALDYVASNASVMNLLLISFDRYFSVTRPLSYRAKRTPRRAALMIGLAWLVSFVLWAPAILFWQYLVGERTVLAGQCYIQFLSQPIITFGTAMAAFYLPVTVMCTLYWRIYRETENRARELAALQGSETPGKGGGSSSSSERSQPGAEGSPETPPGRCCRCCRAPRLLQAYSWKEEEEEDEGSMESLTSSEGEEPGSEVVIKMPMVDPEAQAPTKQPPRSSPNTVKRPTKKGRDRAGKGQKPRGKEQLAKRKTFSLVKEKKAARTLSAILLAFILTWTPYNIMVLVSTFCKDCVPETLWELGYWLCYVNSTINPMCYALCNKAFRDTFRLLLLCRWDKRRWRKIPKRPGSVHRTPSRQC
Chain of 5-hydroxytryptamine receptor 2A (Homo sapiens) (P28223 whole entry, looked up): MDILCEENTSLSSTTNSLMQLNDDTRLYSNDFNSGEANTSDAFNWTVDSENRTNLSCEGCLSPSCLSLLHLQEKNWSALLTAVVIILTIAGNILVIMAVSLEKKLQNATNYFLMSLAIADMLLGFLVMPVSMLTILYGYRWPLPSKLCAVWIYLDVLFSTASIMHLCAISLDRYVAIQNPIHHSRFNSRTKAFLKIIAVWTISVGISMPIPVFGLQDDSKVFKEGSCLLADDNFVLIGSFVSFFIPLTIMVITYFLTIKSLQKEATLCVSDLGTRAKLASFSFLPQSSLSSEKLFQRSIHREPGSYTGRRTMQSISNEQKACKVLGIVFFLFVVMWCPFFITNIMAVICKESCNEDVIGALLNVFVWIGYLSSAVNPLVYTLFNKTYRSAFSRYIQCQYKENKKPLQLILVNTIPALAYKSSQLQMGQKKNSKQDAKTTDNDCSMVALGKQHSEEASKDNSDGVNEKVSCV
Chain of D(2) dopamine receptor (Homo sapiens) (P14416 whole entry, looked up): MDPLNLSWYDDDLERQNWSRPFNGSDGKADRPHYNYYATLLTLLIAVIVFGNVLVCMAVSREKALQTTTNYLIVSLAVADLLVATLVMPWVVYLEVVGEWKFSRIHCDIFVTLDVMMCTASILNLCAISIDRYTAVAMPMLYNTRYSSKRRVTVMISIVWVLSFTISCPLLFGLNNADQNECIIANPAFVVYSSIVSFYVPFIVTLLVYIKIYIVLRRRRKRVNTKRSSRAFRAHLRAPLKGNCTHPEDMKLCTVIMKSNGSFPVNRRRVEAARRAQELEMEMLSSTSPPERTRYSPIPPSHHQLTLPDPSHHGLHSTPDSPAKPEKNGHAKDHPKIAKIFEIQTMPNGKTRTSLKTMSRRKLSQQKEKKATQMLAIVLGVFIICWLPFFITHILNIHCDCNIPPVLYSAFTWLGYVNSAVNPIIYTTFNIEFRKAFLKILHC

SMILES | Potency [1] | Potency [2] | Potency [3] | outcome [4] | outcome [5] | Potency [6] | Potency [7] | Potency [8] | Potency [9] | Potency [10] | Potency [11] | Potency [12] | Potency [13] | Potency [14] | Potency [15] | Potency [16] | Potency [17] | Potency [18] | Potency [19] | Potency [20]
CCCCOC(=O)[C@@H](C)Oc1ccc(Oc2ccc(C(F)(F)F)cn2)cc1 | inactive | inactive | inactive | inactive | inactive | inactive | inactive | inactive | inactive | inactive | inactive | inactive | inactive | inactive | inactive | inactive | inactive | inactive | – | –
O=[N+]([O-])c1ccc2[nH]ncc2c1 | inactive | inactive | inactive | inactive | inactive | inactive | inactive | inactive | inactive | inactive | inactive | inactive | inactive | inactive | – | inactive | inactive | inactive | inactive | –
CCCCC(CC)COC(=O)CCCCCCCCC(=O)OCC(CC)CCCC (configuration not stated) | inactive | inactive | inactive | inactive | inactive | inactive | inactive | inactive | inactive | inactive | inactive | inactive | inactive | inactive | inactive | inactive | inactive | – | – | inactive
CCN(CC)CCOc1ccc(Cc2ccccc2)cc1 | inactive | inactive | inactive | inactive | inactive | inactive | inactive | inactive | inactive | inactive | inactive | inactive | inactive | – | inactive | inactive | inactive | inactive | inactive | inactive
CN1CCN(c2cc3c(cc2F)c(=O)c(C(=O)O)cn3-c2ccc(F)cc2)CC1 | 1.88 µM (active) | inactive | inactive | inactive | inactive | inactive | inactive | inactive | inactive | inactive | inactive | inactive | inactive | inactive | – | inactive | inactive | inactive | inactive | –
O=C(CCN1CCC(c2ccccc2)C1)c1ccc2c(c1)OCCO2 (configuration not stated) | inactive | inactive | inactive | inactive | inactive | inactive | inactive | inactive | inactive | inactive | inactive | inactive | inactive | inactive | – | inactive | inactive | – | – | inactive
CS(=O)(=O)c1ccc([C@@H](C[C@H]2CCC(=O)C2)C(=O)Nc2cnccn2)cc1Cl | inactive | inactive | inactive | inactive | inactive | inactive | inactive | inactive | inactive | inactive | inactive | inactive | inactive | inactive | – | – | inactive | – | inactive | –
CC(C)(C)c1cc(CCC(=O)NCCCCCCNC(=O)CCc2cc(C(C)(C)C)c(O)c(C(C)(C)C)c2)cc(C(C)(C)C)c1O | inactive | inactive | inactive | inactive | inactive | inactive | inactive | inactive | inactive | inactive | inactive | inactive | inactive | inactive | – | inactive | inactive | inactive | – | –
O=C(OOC(=O)c1ccccc1)c1ccccc1 | inactive | inactive | inactive | inactive | inactive | inactive | inactive | inactive | inactive | inactive | inactive | inactive | inactive | inactive | inactive | inactive | – | inactive | – | inactive
O=C(OCC1(COC(=O)c2cccnc2)CCCC(COC(=O)c2cccnc2)(COC(=O)c2cccnc2)C1O)c1cccnc1 | inactive | inactive | inactive | inactive | inactive | inactive | inactive | inactive | inactive | inactive | inactive | inactive | inactive | inactive | – | inactive | inactive | inactive | inactive | –
O=C(NC1CCN(CCc2c[nH]c3ccccc23)CC1)c1ccccc1 | inactive | inactive | inactive | inactive | inactive | inactive | inactive | inactive | inactive | inactive | inactive | 0.46 µM (active) | inactive | inactive | – | 13.3 µM (active) | – | 0.596 µM (active) | inactive | –
CCCCCCC(O)CCOC(C)=O (configuration not stated) | inactive | inactive | inactive | inactive | inactive | inactive | inactive | inactive | inactive | inactive | inactive | inactive | inactive | inactive | inactive | inactive | inactive | inactive | – | inactive
Cc1c(F)cc2c(=O)c(C(=O)O)cn3c2c1CCC3C (configuration not stated) | inactive | inactive | inactive | inactive | inactive | inactive | inactive | inactive | inactive | inactive | inactive | inactive | inactive | inactive | – | inactive | inactive | inactive | – | –
Cc1cc(CC(=O)O)c(C)n1-c1ccc(Cl)cc1 | inactive | inactive | inactive | inactive | inactive | inactive | inactive | inactive | inactive | inactive | inactive | inactive | inactive | inactive | – | inactive | – | inactive | – | –
CCCCCN(CCCOC)C(=O)C(CCC(=O)O)NC(=O)c1ccc(Cl)c(Cl)c1 (configuration not stated) | inactive | inactive | inactive | inactive | inactive | inactive | inactive | inactive | inactive | inactive | inactive | inactive | inactive | inactive | – | inactive | – | inactive | inactive | –
CCCCCOC(=O)CCCC | inactive | inactive | inactive | inactive | inactive | inactive | inactive | inactive | inactive | inactive | inactive | inactive | inactive | inactive | inactive | inactive | inactive | inactive | – | inactive
